Source: PubChem BioAssay
ULK1 inh – ULK1 kinase inhibitors, primary screen, biochemical, AlphaScreen. Serine/threonine-protein kinase ULK1 (Homo sapiens), O75385. AlphaScreen Atg13 phosphorylation by ULK1, luminescence. 30,000 compounds, 1.9% hits. inhibition, % at 5.96 µM; in the data active = inhibition above about 43%;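 note: 0% = median of compound wells and 100% = no enzyme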
ASK1 inh – ASK1 kinase inhibitors, primary screen, biochemical, AlphaScreen; Mitogen-activated protein kinase kinase kinase 5 (Homo sapiens), Q99683; AID 1159602, 2016; AlphaScreen MKK6 phosphorylation by ASK1, luminescence; inhibition, % at 7.44 µM; 22,000 compounds, 0.99% hits; in the data active = inhibition above about 35%;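 note: 0% = median of compound wells and 100% = no enzyme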
An asterisk follows results filed as active; nt = no result given. Rows were chosen to be rich in hits. Some 2.5% of all compounds tested hit in one or more screens of this group.

SMILES | ULK1 inh | ASK1 inh
Cn1nc(C2CC2)cc1Nc1cc(Nc2ccc(N3CCOCC3)cc2)ncc1C(F)(F)F | 45.7* | 10.3
Cc1cnc(Nc2ccc3ncccc3c2)nc1NC1CC1 | 70.8* | 7.6
c1ccc(OCCNc2nc(Nc3ncccn3)nc3nc[nH]c23)cc1 | 4.9 | 9.3
O=C(Nc1cccc(Nc2nccc(-c3ccc4nc(C5CC5)[nH]c(=O)c4c3)n2)c1)N1CCCC1 | 50.6* | 0.8
CNC(=O)c1ccccc1Nc1cc(Nc2ccc(N3CCS(=O)(=O)CC3)cc2OC)ncc1C#N | 80.6* | 4.8
COc1cc(C(=O)Nc2ccc3c(c2)CC(=O)N3C)cc(OC)c1OC | 3.6 | nt
N[C@@H](Cc1cc(I)c(Oc2cc(I)c(O)c(I)c2)c(I)c1)C(=O)O | 78.7* | nt
c1ccc(Oc2ccc(Nc3nc(N4CCOCC4)nc4c3ncn4-c3ccsc3)cc2)cc1 | 2.4 | 23.8
COc1ccc2c(c1)CC(C(=O)Nc1ccc(-c3cn[nH]c3)cc1OCCC(C)C)CO2 (stereo unspecified) | 9.0 | 31.4
c1ccc(-c2ccnc(Nc3ccc(-c4ncn[nH]4)cc3)n2)cc1 | -10.2 | -16.1
Nc1ccc(O)c(C(=O)O)c1 | 54.6* | nt
CCNc1nc(Nc2ccccc2)c2ncn(C(C)C)c2n1 | 56.5* | 15.1
Cc1cnc(Nc2ccc(N3CCOCC3)cc2)nc1Nc1ccccc1 | 30.3 | 15.2
Nc1nonc1-c1nc2ccccc2n1CC(=O)N/N=C/c1ccc([N+](=O)[O-])cc1 | 0.4 | nt
c1nc2nc(N3CCN(Cc4ccc5c(c4)OCO5)CC3)nc(Nc3ccc(N4CCOCC4)cc3)c2[nH]1 | 26.3 | 21.7
CN(C)c1cccc(Nc2nccc(NCCc3ccc(O)cc3)n2)c1 | -9.1 | 26.9
COc1cc(N2CCOCC2)ccc1Nc1cc(NC(C)(C)c2ccccc2)c(C(F)(F)F)cn1 | 22.2 | -12.7
c1ccc(CNc2nc(Nc3ccc(-n4ccnc4)cc3)nc3nc[nH]c23)cc1 | 20.8 | -7.3
CC(=O)c1cccc(-c2nc(NCCc3ccc(O)cc3)c3ncn(CCN4CCCC4=O)c3n2)c1 | -12.1 | -2.2
CN1CCN(C(=O)c2ccc(-c3ncc(C(=O)Nc4ccc(N5CCOCC5)cc4)s3)cc2)CC1 | -3.7 | -8.0
Cc1nc(-c2ccc3cnc(Nc4ccc(-n5cnc(N6CCOCC6)n5)cc4)nc3c2)n[nH]1 | 19.1 | -20.5
O=C(NCc1nc2ccncc2[nH]1)c1ccc(Cl)cc1Cl | 3.0 | -18.1
O=C(NCCCN1CCCC1=O)c1ccnc(Nc2ccncc2)c1 | 5.8 | 6.4
CN(C)CCNC(=O)c1ccc2c(c1)CC(c1nc3ncc(-c4ccnc(N)n4)cc3[nH]1)CO2 (stereo unspecified) | 6.3 | 11.1
c1ccc(Nc2ccnc(-c3csc4ccccc34)n2)cc1 | -17.1 | -7.1
SMILES | ULK1 inh | ASK1 inh
N#Cc1cc(-c2ccnc(Nc3cccc(NC(=O)N4CCCC4)c3)n2)ccc1N1CCCC1 | 67.2* | 12.5
CNC(=O)c1ncccc1Nc1cc(Nc2ccc3c(c2)CCC(=O)N3)ncc1C(F)(F)F | 47.5* | -5.9
O=C(OCC1(COC(=O)c2cccnc2)CCCC(COC(=O)c2cccnc2)(COC(=O)c2cccnc2)C1O)c1cccnc1 | 45.3* | nt
CC(C)N(CCNc1nc(Nc2ccccc2)nc2c1ncn2CCN1CCCC1=O)C(C)C | -10.3 | -8.9
CNC(=O)c1ccccc1Nc1cc(NC(=O)Cc2ccccc2F)ncc1C(F)(F)F | 53.0* | 12.1
CN1CCN(c2ccc(-c3ccc(C(=O)NC4CCN(Cc5ccccc5)CC4)s3)cc2)CC1 | -0.1 | 3.8
COCCNC(=O)c1ccc2cncc(-c3ccsc3)c2n1 | 53.2* | nt
CNC(=O)c1cc(F)ccc1Nc1cc(Nc2cccc(OC)c2)ncc1C(F)(F)F | 83.8* | 0.4
c1cnc2ccc(Nc3cc(NC4CC4)ncn3)cc2c1 | 9.9 | -11.1
O=C(NCCc1ccc(O)cc1)c1ccc2nc(Nc3ccccn3)sc2c1 | -14.6 | 5.6
N#C/C(=C\c1cccc([N+](=O)[O-])c1)C(=O)Nc1ccc([N+](=O)[O-])cc1Br | 45.0* | nt
c1cncc(-c2nc(-c3ccncc3)cc(N3CCCCC3)n2)c1 | -17.9 | nt
Cn1c(Nc2nc(NCCO)c3ncn(CCN4CCCC4=O)c3n2)nc2ccccc21 | 73.4* | 1.7
C=C1c2cccc(O)c2C(O)=C2C(=O)[C@]3(O)C(O)=C(C(N)=O)C(=O)[C@@H](N(C)C)[C@@H]3[C@@H](O)[C@H]12 | 64.4* | nt
O=C(Nc1ccc(N2CCOCC2)cc1)C1CCN(c2ccc(Nc3ccc(N4CCOCC4)cc3)nn2)CC1 | -15.9 | -15.5
CC(C)c1nc2ccc(-c3cnn(C)c3)cc2c(=O)[nH]1 | -2.9 | -10.1
C[C@H](NC(=O)OC(C)(C)C)c1nc(-c2ccncc2)n[nH]1 | -8.0 | -3.5
O=C(NC1CC1)c1cc(N2CCc3ccccc3C2)nc2ccccc12 | 2.2 | -18.1
NNCCc1ccccc1 | -10.0 | nt
CCCNC(=O)c1ccnc(NCCCN2CCCC2=O)c1 | 60.5* | -36.0
CCN(CC)C(=O)C1CCCN(c2ccc(-n3cc(CC(=O)NCc4cccnc4)c4ccccc43)nn2)C1 (stereo unspecified) | -5.5 | -9.3
CCCNc1cc(C)nc(NC2CCC(O)CC2)n1 (stereo unspecified) | -2.0 | -19.6
COc1cc2nc(NCCN3CCOCC3)nc(Nc3ccc(N4CCOCC4)cc3)c2cc1OC | 5.5 | 3.9
CC(C)n1c(Nc2cccc(N(C)C)c2)nc2c(NCc3ccccc3)ncnc21 | 12.6 | 22.8
Oc1ccc(CCNc2nc(Nc3cnccn3)nc3c2ncn3C2CCCCC2)cc1 | 44.1* | -30.1
SMILES | ULK1 inh | ASK1 inh
O=C(N/N=C\C=C\c1ccc(Br)cc1)c1ccc2c(c1)OCO2 | 14.6 | nt
NC(=O)c1ccc(-c2nc(Nc3ccc(N4CCOCC4)cc3)c3ncn(C4CCCCC4)c3n2)cc1 | 44.2* | -0.2
Fc1cc(-c2ccnc(Nc3ccc(-n4cnc(N5CCOCC5)n4)cc3)n2)cc(N2CCOCC2)c1 | 5.3 | 23.9
OCCNc1cc(Nc2ccc3ncccc3c2)ncn1 | 3.8 | -5.4
O=C(NC1CC1)c1ccc2cncc(-c3ccsc3)c2n1 | 35.9 | nt
CN(C)c1cccc(Nc2nc3ccc(C(=O)NCCc4ccc(O)cc4)cc3s2)c1 | 7.6 | 11.0
COc1ccc(-c2cccc(C(=O)Nc3ccc(N4CCOCC4)cc3)c2)cn1 | 9.2 | -3.5
O=C(/C=C/c1ccccc1)c1cccc(N2C(=O)C=CC2=O)c1 | 55.4* | nt
CCCNc1cc(-c2ccc(C(=O)N3CCN(C)CC3)cc2)ncn1 | -0.7 | -18.4
CCn1c(=O)[nH]c2ncnc(-c3ccc(NC(=O)Nc4cccc(C(=O)NC(C)C)c4)cc3)c21 | 21.9 | -33.4
Cc1cc(NCc2cccc(C(F)(F)F)c2)nc(N2CCN(Cc3ccc4c(c3)OCO4)CC2)n1 | -30.8 | 8.5
c1cc(N2CCOCC2)ccc1Nc1nc(Nc2ccc(N3CCOCC3)cc2)c2ncn(C3CCCCC3)c2n1 | 52.7* | -12.3
O=C(NC1CCN(Cc2ccccc2)CC1)c1csc(Nc2ccccn2)n1 | 14.6 | -20.4
O=S(=O)(NCc1nc(-c2ccncc2)n[nH]1)c1ccc(Cl)cc1 | 11.8 | 6.7
Cn1nnc(-c2ccc(Nc3nccc(-c4ccc5nc(C6CC6)[nH]c(=O)c5c4)n3)cc2)n1 | 44.4* | -21.8
OC[C@H]1OC([S-])[C@H](O)[C@@H](O)[C@@H]1O.[Au+] (stereo partly specified) | 66.4* | nt
